# Compound activity from PubChem.
# mHTT CaM bind: mutant huntingtin-calmodulin interaction inhibitors – biochemical, AlphaScreen, primary screen | P42858 | AlphaScreen His-mHTT/GST-CaM binding, luminescence | inhibition, % at 15 µM | hit rate 3.6% among 190,000 | AID 1671202, 2021;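 also: 0% = both proteins with DMSO and 100% = one protein alone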
# Pf apPOL inh: Pf-apPOL inhibitors, biochemical, fluorescence; Recombinant Pf-apPOL, molecular beacon fluorescence, 1.5 h; inhibition, % at 10 µM; hit rate 0.25% among 210,000; AID 1794808, 2022
# * marks the source's active call; other numbers are inactive results; / = not tested or not shown; ! = not active in a repeat. The list is not random: actives were taken first. Their share in the collection is about 3.6%. Rule as the data show it: active = inhibition above about 50%; inactive = the rest.
SMILES,mHTT CaM bind,Pf apPOL inh
COc1ccc(-c2[nH]ncc2-c2cnn(-c3ccccc3)c2)c(O)c1C,17,3
COCOCCn1cc(CN2CCS(=O)(=O)N(Cc3ccc(-c4ccc(F)cc4)cc3)C(C)C2=O)nn1 (stereo not drawn),63*,14
O=C(NCCc1ccccn1)C1CN(C(=O)c2cccs2)CC12CCCCC2 (stereo not drawn),7,2
COc1ccc(CNc2cc(-c3ccccc3)ccc2OC)cc1O,76*,-5
Cc1ccnc(Nc2nc(-c3ccccc3)cs2)c1,-3,-3
CC1=NN(c2ccccc2)C(=O)/C1=C/c1ccc([N+](=O)[O-])cc1,33,-3
Cc1ccc(-c2csc(N3N=C(c4ccc([N+](=O)[O-])cc4)CC3=O)n2)cc1,53*,0
O=C(OCc1cn([C@H]2C[C@H](c3ccc(Cl)cc3)N(Cc3cccs3)C[C@@H]2O)nn1)c1ccccc1,34,-2
Cc1ccc(NC(=O)c2cc3ccccc3oc2=O)c(Br)c1,5,-3
O=C(Nc1ccc(Cl)cn1)c1cccc(Br)c1,-15,-3
CC1CCC(NC(=O)C2CCC(Cn3c(=O)[nH]c4ccsc4c3=O)CC2)CC1 (stereo not drawn),9,-3
COc1ccc2c(c1)CC/C(=C\c1cccn1C)C2=O,39,-7
CCOc1ccccc1C1C2=C(CCCC2=O)Nc2nc(SC)nn21 (stereo not drawn),-2,-44
Oc1ccc2ccccc2c1C(c1cccs1)N1CCCCC1 (stereo not drawn),/,6
COc1ccc(C2CC(c3cccc(Br)c3)Nc3ncnn32)c(OC)c1 (stereo not drawn),41,-9
Fc1cccc(CN2CCc3nc(N4CCN(c5ncccn5)CC4)ncc3C2)c1,100*,-3
CCOC(=O)COc1ccc2c(c1)OC(=Cc1ccccc1Br)C2=O,4,4
COc1cc(C=CC(=O)NCC(O)(c2ccccc2)C2CC2)cc(OC)c1OC (stereo not drawn),10,-8
O=C(c1nnn(-c2ccccc2F)c1-c1ccccn1)N1CCN(c2ncccn2)CC1,0,-5
CC(C)NC(=O)c1csc(CN2CCN(c3ccccc3)CC2)n1,-4,-5
CC(=O)Nc1nc(-c2cc3cc(Cl)cc(Cl)c3oc2=O)cs1,3,98*
CC(=O)N1CCc2nc3cc(-c4ccccc4Cl)[nH]n3c(=O)c2C1,-2,2
Cc1ccc(S(=O)(=O)N2CCN(C(=O)N(C)c3ccccc3)CC2)cc1,4,2
CCN1CCn2c(nc3cc(C(=O)NCc4ccccc4C)ccc32)C1=O,-5,2
Cc1ccc(S(=O)(=O)Nc2ccc(Nc3ccc(-n4cccn4)nn3)cc2)c(C)c1,100*,-2
SMILES,mHTT CaM bind,Pf apPOL inh
CN(C)C(=O)c1cccc2c1NC(c1ccc(Cl)cc1Cl)C1CC=CC21 (stereo not drawn),4,-4
CCCCN1C(=O)C(C)(C(=O)Nc2ccc(OC)c(F)c2)Oc2cccnc21 (stereo not drawn),-7,-2
c1ccc(CNc2ccc3cn[nH]c3c2)cc1,82*,0
Cc1cc(NC(=O)CSc2nc3ccsc3c(=O)n2C2CCCCC2)no1,-3,-4
CCCC(C)C(=O)NCC1CCCO1 (stereo not drawn),-6,/
Cc1ccc(N(C(=O)c2ccc(C(C)(C)C)cc2)C2C=CS(=O)(=O)C2)cc1 (stereo not drawn),20,80*
O=C(COc1ccc(Cl)cc1)N1CCc2cc(-c3ccno3)ccc21,-3,-31
Cc1ccnc(Nc2nc(CC(=O)NCCc3cccs3)cs2)c1,15,-18
CC(=O)Oc1ccc2c(c1)OC(=Cc1ccc(Br)cc1)C2=O,-6,-10
COc1ccc(OC)c(C2CC(c3ccc(Br)cc3)Nc3ncnn32)c1 (stereo not drawn),61*,-2
CS(=O)(=O)N1CCN(C(=O)Cc2csc(NC(=O)C3CCCC3)n2)CC1,-2,-6
Cc1ccc(NC(=O)N2CCCC(CCC(=O)N3CCOCC3)C2)cc1 (stereo not drawn),1,-6
O=C(Cn1c(=O)n(-c2cccc(C(F)(F)F)c2)c(=O)c2sccc21)NCCc1ccccc1,-5,1
COc1ccc(NC(=O)CCNS(=O)(=O)c2ccccc2)cc1,-6,-4
O=C1C(N2CCCC2)=C(N2CCN(S(=O)(=O)c3ccccc3)CC2)C(=O)c2ccccc21,80*,-4
Cc1ccc(S(=O)(=O)N=C2C=CC(=O)c3ccccc32)c(C)c1,86*,4
O=C(CSc1cccc2cccnc12)N1CCCCC1,88*,-2
Cc1cc(C2(c3ccc(O)c(C)c3)C(=O)Nc3c(C)cc([N+](=O)[O-])cc32)ccc1O,86*,-4
CCn1ccc2oc(C)c(C(=O)N3CCN(c4ccccc4Cl)CC3)c2c1=O,77*,0
O=C(CN1CCc2ccccc2C1C(=O)N1CCCC1)N1CCN(C2CCCCC2)CC1 (stereo not drawn),9,0
CCn1c(-c2ccccc2)c(C)sc1=Nc1cccc([N+](=O)[O-])c1,57*,3
O=C(C=Cc1ccc2c(c1)OCCCO2)c1cc([N+](=O)[O-])ccc1O,26,0
Cc1ccc(-c2cn(CC(=O)Nc3cc(C)ccc3C)c(=O)o2)cc1,-4,-4
CCCCC[C@H](C)N1C[C@H](COCc2ccccc2)Oc2cc(N3CCC[C@@H]3CO)ccc2S1(=O)=O,26,-12
CC(C)(C)n1nc2c(c1NC(=O)c1ccco1)CSC2,71*,39
SMILES,mHTT CaM bind,Pf apPOL inh
OC(c1ccccc1)(c1ccccc1)c1nccn1Cc1ccccc1,4,2
O=C(O)c1ccc(/C=C2/NC(=O)N(Cc3ccc(Cl)cc3)C2=O)cc1,3,-6
O=C1C2C(c3ccccc3)CC=CC2[C@H](c2cccc(Br)c2)N1Cc1ccccc1 (stereo partly drawn),100*,-1
CCC(C)C1NC2(CCN(C(=O)c3ccc(Cl)cc3)CC2)N(C)C1=O (stereo not drawn),8,3
COC(=O)c1ccc(N2C(c3cccc(OC)c3)=Cc3ccc(F)cc3C2c2c(C)[nH]c3ccccc23)cc1 (stereo not drawn),2,1
Cn1nnc2c(N3CCN(C(=O)C4c5ccccc5Oc5ccccc54)CC3)ncnc21,58*,-1
COc1ccc(S(=O)(=O)Nc2ccc3oc(=O)sc3c2)cc1,6,-6
Cc1ccc2c(c1)N(c1ccc(Br)cc1)C=C(C#N)S2(=O)=O,-6,-1
CN(C)c1ccc(NC(=O)c2ccc(N(C)C)cc2)cc1,72*,-3
O=C(O)CCCC(=O)Nc1nc2nccc(-c3ccccc3)n2n1,82*,-2
COc1ccc(Oc2ccc(N)cc2)cc1,22,-5
C(=Cc1ccccc1)CN1CCN(c2c3c(nc4ncnn24)CCCC3)CC1,73*,-5
